About 83,000 compounds went through this panel and 20% of them were active in at least one assay; those are over-represented in the sample as a whole.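 96-well plates, one dose, 48 hours. Percent growth reported; active if below 10.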 A number with no mark means an inactive call. The source made the active and inactive calls.
The molecules below were run on SF-539 CNS (assay: NCI-60 one-dose screen, 48 h (100 = growth as untreated, 0 = no growth, -100 = all killed)). Conditions: 10 µM unless noted.

Structure (SMILES)	growth
COC(=O)c1cc(=O)nc(N/N=C/c2ccc(C)cc2)s1	102%
COc1cc(C(=O)/C=C/c2cc(-c3ccc4c(c3)OCO4)n[nH]2)cc(OC)c1OC	-51.9% (active)
O=C(/C=C\c1ccc2c(c1)OCO2)/C=C/c1ccc2c(c1)OCO2	26.2%
COc1cc(-c2cc(-c3nc4cc(Cl)c(Cl)cc4[nH]3)[nH]n2)cc(OC)c1OC	77.8%
COC1=C(Br)C(=O)C(OC)=C(Br)C1=O	108%
COc1ccc2c(c1)C/C(=C\c1cc(-c3ccc4c(c3)OCO4)n[nH]1)C2=O	92.4%
CC(C)(C)c1ccc(OP(=S)(N/N=C/c2ccccc2O)Oc2ccc(C(C)(C)C)cc2)cc1	66.8%
OCC12CCCC(CO)(COC1)C2O (stereo not given)	105%
COc1ccc(-c2cc(/C=C/C(=O)c3ccc(N)cc3)[nH]n2)cc1	1.33% (active)
O=c1c(CNc2ccc(S(=O)(=O)Nc3ncccn3)cc2)coc2ccccc12	95.2%
NC(Cc1ccc(O)cc1)C(=O)N/N=C/c1ccccc1O (stereo not given)	104%
COc1ccc2c(c1)C/C(=C\c1cc(-c3cc(OC)c(OC)c(OC)c3)n[nH]1)C2=O	89.5%
O=c1c(CNc2ccc(S(=O)(=O)Nc3nccs3)cc2)coc2ccccc12	107%
Nc1c(C(=O)Nc2cccc(Cl)c2)sc2ncc(Cl)cc12	60.8%
CCN(CC)CCCCCNc1cc(OC(=O)c2ccccc2)cc2cccnc12	150%

Reference: PubChem BioAssay (NCI)
